From PubChem BioAssay
An excerpt weighted towards active compounds, which were near 2.3% of everything screened.
Mcl1 Noxa PPI – Mcl-1/Noxa interaction inhibition | TR-FRET Mcl-1/Noxa peptide binding, 2 h | 1.5% of 220,000 active | AID 1022 | inhibition, % at 21.7 µM;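 active = compounds that cut the protein-peptide binding signal by more than 50% relative to plate controls in a single-dose test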;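 note: His-tagged Mcl-1 with rhodamine Noxa BH3 peptide and terbium anti-His antibody; 0% = Mcl-1 plus Noxa peptide wells and 100% = peptide-only wells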
Mcl-1 Bim block – inhibitors of Bim-Mcl-1 interaction, human; Q07820; Bead-based flow cytometry, Bim peptide-Mcl-1 binding; inhibition, % at 10 µM; 0.1% of 190,000 active; in the data active = inhibition above about 40%;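 note: 0% = no compound tracer wells and 100% = peptide blocker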
GLD-1 TGE inh – GLD-1-TGE RNA interaction inhibition (C. elegans); 0.44% of 320,000 active; purified GLD-1 + fluorescein TGE RNA, fluorescence polarization; AID 2280; inhibition, % at 5.96 µM;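 active = percent inhibition above a per-plate cutoff, the plate mean of test compounds plus 3 SD, cut at about 30% in these data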;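 note: 0% = DMSO wells with GLD-1 and probe and 100% = wells lacking GLD-1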
BCLXL inh – Bcl-xL (human) inhibition; GST-Bcl-xL / FITC-Bim BH3 peptide fluorescence polarization; inhibition, % at 10.9 µM; 0.7% of 320,000 active; AID 2129;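 active = inhibition above the mean of all tested compounds plus 3 SD, cutoff set per campaign, cut at about 30% in these data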;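 note: 0% = DMSO wells and 100% = unlabeled Bim-BH3 peptide competitor; inhibitors lower millipolarization by displacing the labeled peptide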
Target sequence (Q07817 whole entry, looked up): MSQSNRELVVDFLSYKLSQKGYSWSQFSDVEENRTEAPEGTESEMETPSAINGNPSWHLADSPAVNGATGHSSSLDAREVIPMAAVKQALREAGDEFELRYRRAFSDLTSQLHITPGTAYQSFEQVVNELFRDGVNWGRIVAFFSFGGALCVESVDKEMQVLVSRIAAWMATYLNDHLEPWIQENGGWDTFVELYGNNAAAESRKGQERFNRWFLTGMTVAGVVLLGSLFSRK
MCL1-BIM inh – MCL1-BIM-BH3 interaction inhibition (human). GST-MCL1 / FITC-Bim-BH3 fluorescence polarization. AID 2057. Q07820. 0.68% of 320,000 active. inhibition, % at 10.9 µM;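 active = inhibition above the mean inhibition of all tested compounds plus 3 SD, set per campaign, cut at about 40% in these data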;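 note: 0% = DMSO wells and 100% = unlabeled Bim-BH3 peptide control; higher means more loss of mP so more displacement of Bim peptide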
Mcl1-Bid inh – disrupts binding of human Mcl-1 to Bid peptide; Q07820; TR-FRET Mcl-1/Bid-Dy647 peptide binding, 1536-well; inhibition, % at 21.7 µM; 0.97% of 220,000 active; AID 1021;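 active = compounds that cut the binding signal by more than half at the single screening dose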;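 note: His-tagged Mcl-1 with europium anti-His antibody binding Bid BH3 peptide; 0% = Mcl-1 plus peptide wells and 100% = peptide-only wells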
An asterisk follows results filed as active; / = not tested or not shown.

SMILES	Mcl1 Noxa PPI	Mcl-1 Bim block	GLD-1 TGE inh	BCLXL inh	MCL1-BIM inh	Mcl1-Bid inh
O=C(O)Cn1c(-c2cscn2)nc2ccccc21	8.9	0.0	-2.2	3.4	10.8	-2.5
O=C(c1ccccc1)N1CCN(Cc2ccccc2Br)CC1	31.6	-1.0	3.4	1.1	-9.0	83.7*
c1cc2c(cc1NC1CCCCCC1)OCO2	/	/	2.0	33.8*	47.4*	/
CC(=O)N1CCc2c(sc(NC(=O)CCS(=O)(=O)c3ccccc3)c2C(N)=O)C1	/	/	25.8	8.4	16.7	/
O=C(CN1C(=O)S/C(=C\c2ccc(Cl)cc2)C1=O)NNC(=O)c1ccccc1O	65.2*	-6.0	29.6	24.8	32.9	82.2*
O=C(COC(=O)c1ccccc1)Nc1ccccc1N1CCOCC1	11.7	2.0	-6.0	2.4	-3.5	-5.6
C#CCOCCOCCOCCNc1nc(N2CCN(C(=O)[C@H]([C@@H](C)CC)n3cc([C@@H](N)CO)nn3)CC2)nc(N2CCN(C(=O)[C@H]([C@@H](C)CC)n3cc([C@@H](N)CC(C)C)nn3)CC2)n1	22.7	-2.0	20.8	43.4*	42.6*	55.8*
COc1cc(/C=N/n2c(=S)[nH]nc(C)c2=O)cc([N+](=O)[O-])c1O	10.6	0.0	2.3	5.8	7.7	-40.4
CN(C)c1ccc(/C=C/C(=O)c2cccc(Br)c2)cc1	-15.9	-3.0	-21.1	46.1*	14.2	-22.4
COc1cc(NS(=O)(=O)c2ccc(NC(=S)NC(=O)c3ccco3)cc2)nc(OC)n1	14.4	/	2.7	11.7	12.8	-91.2
CNCC(=O)N1CCN(c2ncc(C(F)(F)F)cc2Cl)CC1	10.8	-1.0	4.8	0.0	-8.4	-6.0
O=C(COC(=O)C1CC(=O)N(Cc2ccco2)C1)c1ccc(OC(=O)c2ccco2)cc1 (stereo not given)	55.5*	-4.0	5.0	-3.5	26.2	-8.8
Cc1n[nH]c(C)c1S(=O)(=O)N1CCN(c2ccccn2)CC1	-10.1	-3.0	-1.1	1.2	-2.7	70.2*
CCn1c(SCC(=O)Nc2nc3ccc(C)cc3s2)nc2c(c1=O)SC(C)C2 (stereo not given)	28.9	-1.0	-2.5	5.1	9.0	56.2*
O=C(NC(=S)Nc1cc(C(F)(F)F)ccc1N1CCOCC1)c1ccco1	9.5	/	4.0	3.9	6.4	-18.8
COc1ccc(OC)c(NC(=S)NCc2ccccc2OC)c1	11.3	-4.0	15.1	30.4*	33.3	-61.4
COCc1cc(=O)n2[nH]c(-c3ccsc3-n3c(C)ccc3C)cc2n1	68.9*	-3.0	-2.3	7.1	7.5	-24.8
C#CCOCCOCCOCCNc1nc(N2CCN(C(=O)[C@H]([C@@H](C)CC)n3cc(CCCN=C(N)N)nn3)CC2)nc(N2CCN(C(=O)[C@H](CCCCN)n3cc(CCCC)nn3)CC2)n1	32.5	-2.0	5.1	2.8	5.0	7.2
O=C(COC(=O)c1ccc(Br)o1)Nc1ncc([N+](=O)[O-])s1	/	/	-1.9	13.2	35.1	/
COc1ccc(CCNC(=O)CCn2c(=O)c3cccn3c3ccc(F)cc32)c(OC)c1OC	/	/	6.3	2.6	-1.1	/
